What all share (test): yeast three-hybrid, YBZ-1, SC-Leu-His + 0.5 mM 3-AT, 4 days
What all share (settings): tags: N-Gal4 AD-HA kept; label: inside an RPR1-promoter hybrid RNA with tandem MS2 sites; ssRNA

For one assay, the target named is PUM1 PUF domain R4-DHV (Homo sapiens, UniProt Q14671 828-1176, N971D;Q975V). Put shortly:
(§1)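 Pumilio-1 PUF domain libraries, randomized (NNK) at the three base-contacting residues of each repeat, were co-expressed with matching RNA elements from a centromeric plasmid in strain YBZ-1 (LexA–MS2 coat fusion, HIS3 reporter). Transformants were plated on SC-Leu (input) and SC-Leu-His + 0.5 mM 3-AT (selection) for four days, and repeat regions were PCR-amplified and Illumina-sequenced. The interaction score is the log2 change in variant frequency from input to selection, with pseudocount 1 where absent.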

Another assay deals with PUM1 PUF domain R5-TRY (Homo sapiens, UniProt Q14671 828-1176, C1007T;Q1011Y). The method in brief: as §1
In another assay the target is PUM1 PUF domain R3-PFY (Homo sapiens, UniProt Q14671 828-1176, C935P;R936F;Q939Y). Put shortly:
as §1

The next assay deals with T1, PUM1 PUF domain R6-AFR (Homo sapiens, UniProt Q14671 828-1176, N1043A;Y1044F;Q1047R).
T1 sequence: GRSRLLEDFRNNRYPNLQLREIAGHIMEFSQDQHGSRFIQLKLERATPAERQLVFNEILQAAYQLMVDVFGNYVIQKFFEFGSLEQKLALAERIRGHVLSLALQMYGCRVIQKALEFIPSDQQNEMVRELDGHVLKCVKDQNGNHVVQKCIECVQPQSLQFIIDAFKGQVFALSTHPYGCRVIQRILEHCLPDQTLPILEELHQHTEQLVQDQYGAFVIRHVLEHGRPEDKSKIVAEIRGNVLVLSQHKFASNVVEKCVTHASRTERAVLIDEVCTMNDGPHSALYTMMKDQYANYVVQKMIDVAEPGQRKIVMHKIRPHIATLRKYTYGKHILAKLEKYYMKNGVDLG
Put shortly:
as §1

The next assay deals with PUM1 PUF domain R4-TRG (Homo sapiens, UniProt Q14671 828-1176, N971T;H972R;Q975G). The method in brief:
as §1

The target in the next assay is T2, PUM1 PUF domain R6-GYK (Homo sapiens, UniProt Q14671 828-1176, N1043G;Q1047K).
T2 sequence: T1 sequence with A216G, F217Y, R220K
The method in brief: as §1

Another assay has as its target T3, PUM1 PUF domain R6-NFL (Homo sapiens, UniProt Q14671 828-1176, Y1044F;Q1047L).
T3 sequence: T1 sequence with A216N, R220L
The method in brief: as §1

For another assay, the target named is PUM1 PUF domain R5-NAI (Homo sapiens, UniProt Q14671 828-1176, C1007N;R1008A;Q1011I). Put shortly:
as §1

Another assay deals with PUM1 PUF domain R7-KWN (Homo sapiens, UniProt Q14671 828-1176, S1079K;N1080W;E1083N). The method in brief:
as §1

A further assay concerns the target PUM1 PUF domain R1-KTY (Homo sapiens, UniProt Q14671 828-1176, S863K;R864T;Q867Y). The method in brief:
as §1

Our source for the binding signal values is publication PMC8384837, “Expanding the binding specificity for RNA recognition by a PUF domain”.

Numbering of substitutions follows the chain as printed.

Turning to “GGCUAGAACUAGUGGAUCCCCCGGCGCCCGGCGGCUCGAGCCCGGGUAAGUGUACAUAGUCUGCAUGCCGCCGGGCGCCAUGCCUGCAGGUCGACUCUAGAAAACAUG”, the binding signal in the assay with PUM1 PUF domain R4-DHV is 5.75 log2 enrichment (interaction score).
Regarding “GGCUAGAACUAGUGGAUCCCCCGGCGCCCGGCGGCUCGAGCCCGGGUAAGUGUAAAUAGUCUGCAUGCCGCCGGGCGCCAUGCCUGCAGGUCGACUCUAGAAAACAUG”, the binding signal in the assay with PUM1 PUF domain R5-TRY was 4.49 log2 enrichment (interaction score); with PUM1 PUF domain R3-PFY, 4.24 log2 enrichment (interaction score); with PUM1 PUF domain R6-AFR, 4.43 log2 enrichment (interaction score); with PUM1 PUF domain R4-TRG it was 5.35 log2 enrichment (interaction score); in the assay with PUM1 PUF domain R6-GYK, 2.87 log2 enrichment (interaction score); in the assay with PUM1 PUF domain R6-NFL, 5.25 log2 enrichment (interaction score).
For “GGCUAGAACUAGUGGAUCCCCCGGCGCCCGGCGGCUCGAGCCCGGGUAAGUGUAUAUAGUCUGCAUGCCGCCGGGCGCCAUGCCUGCAGGUCGACUCUAGAAAACAUG”, the binding signal in the assay with PUM1 PUF domain R4-DHV is 6.27 log2 enrichment (interaction score).
Regarding “GGCUAGAACUAGUGGAUCCCCCGGCGCCCGGCGGCUCGAGCCCGGGUAAGUGUUAAUAGUCUGCAUGCCGCCGGGCGCCAUGCCUGCAGGUCGACUCUAGAAAACAUG”, the binding signal in the assay with PUM1 PUF domain R5-NAI was 3.43 log2 enrichment (interaction score).
“GGCUAGAACUAGUGGAUCCCCCGGCGCCCGGCGGCUCGAGCCCGGGUAAGUGCAAAUAGUCUGCAUGCCGCCGGGCGCCAUGCCUGCAGGUCGACUCUAGAAAACAUG”: the binding signal in the assay with PUM1 PUF domain R6-AFR is 4.86 log2 enrichment (interaction score).
“GGCUAGAACUAGUGGAUCCCCCGGCGCCCGGCGGCUCGAGCCCGGGUAAGUCUAAAUAGUCUGCAUGCCGCCGGGCGCCAUGCCUGCAGGUCGACUCUAGAAAACAUG”: the binding signal in the assay with PUM1 PUF domain R7-KWN was 5.98 log2 enrichment (interaction score).
With “GGCUAGAACUAGUGGAUCCCCCGGCGCCCGGCGGCUCGAGCCCGGGUAAGUGUAAAUUGUCUGCAUGCCGCCGGGCGCCAUGCCUGCAGGUCGACUCUAGAAAACAUG”, in the assay with PUM1 PUF domain R1-KTY, the binding signal was 3.93 log2 enrichment (interaction score).
